Laboratory results: PubChem BioAssay AID662 (National Center for Advancing Translational Sciences (NCATS), 2007)
Hit rate of the full screen: of about 71,000 compounds, about 1,800 (2.5%) were called active. About 26% were inconclusive and are not listed. The sample holds actives, similar compounds and a random draw of the others, so the mix is not that of the screen. The call rests on the fitted dose curve; in most records, active means well fitted activation curve with a large enough effect in the signal ratio, with a control signal flat (not every such curve was filed as active); inconclusive means small, poorly fitted or top-dose-only effect, or effect the other way, or a change in a side signal; inactive means flat fitted curve, though single readings scatter; the % refers to the signal ratio.

Test: Cell signaling CRE-BLA (Fsk stim); on activity change, negative = inhibition: % of control where 0% means no effect
Conditions: CHO CRE-bla reporter (cAMP response element driving beta-lactamase), forskolin EC10, beta-lactamase ratio; series mostly up to 38.2 µM; activity change, negative = inhibition: at the top concentration
In short: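 qHTS titration format; CRE-bla CHO reporter; stimulus EC10 NKH 477, a water-soluble forskolin. Read: CCF4 460/530 nm ratio. Potency expressed as AC50 for activators or inhibitors.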
Potency means the concentration at half of the fitted maximal effect.

Activity change, negative = inhibition, inactive:
O=C(NCc1ccc(Cl)c(Cl)c1)c1cccnc1 -25.4% [at 7.6 µM]
COC(=O)[C@@]1(Cc2ccc(F)cc2)[C@H]2c3cc(C(=O)N4CCCC4)n(C[C@H](O)CO)c3C[C@H]2CN1C(=O)c1ccccc1 -11.3%
Cc1nc2cnc(N3CCN(C)CC3)nc2n(CCC#N)c1=O 14.5%
COc1ccc(-n2nnc3c(=O)n(CC(=O)N4CCC(Cc5ccccc5)CC4)cnc32)cc1 -7.64%
O=S(N1CCCCCC1)C12CC3CC(CC(C3)C1)C2 (centres undefined) 6.48%
CCCOc1ccc(C2c3c(oc4cc(C)c(C)cc4c3=O)C(=O)N2CCCN2CCOCC2)cc1 (centres undefined) 6.61%
Oc1c(C(c2cccs2)N2CCN(c3ccc(F)cc3)CC2)sc2ncnn12 (centres undefined) 10.8%
CCc1nnc(NC(=O)c2cccs2)s1 -1.45%
O=C(C(Cc1ccccc1)n1cccc1)N1CCN(C2CCCCC2)CC1 (centres undefined) -11.6%
COC(=O)[C@@]1(Cc2ccc(F)cc2)[C@H]2c3cc(C(=O)N4CCCC4)n(Cc4ccc(OC(F)(F)F)cc4)c3C[C@H]2CN1C(=O)c1ccccc1 -8.28%
c1ccc(-n2ncc(-c3nn[nH]n3)n2)cc1 -8.34%
Cc1nc2cnc(N3CCN(C)CC3)nc2n(C[C@H]2CCCO2)c1=O 5.46%
Fc1ccc(Br)cc1/C=N/n1cnnc1 -0.497%
COc1ccccc1N1CCN(C(=O)c2cn(-c3ccccc3)nc2-c2cccnc2)CC1 -9.11%
COc1ccc(Oc2ncc3nc(C)c(=O)n(-c4ccccc4)c3n2)cc1 3.91%
CS(=O)(=O)N(CC(=O)N1CCN(Cc2ccc3c(c2)OCO3)CC1)c1ccc2c(c1)OCO2 -2.17%
CCOC(=O)N1CCN(C(=O)c2cc3c(-c4ccc(Cl)cc4)nn(C)c3s2)CC1 5.94%
Cc1ccc(Br)cc1 -7.98%
O=C(Nc1ccccc1N1CCN(C(=O)c2ccccc2)CC1)c1ccc2c(c1)OCO2 -2.12%
Cc1occc1C(=O)N1CCCc2ccccc21 0.434%
CCCc1cc(=O)[nH]c(SCC(=O)OCc2ccccc2)n1 -2.25%
CCOc1ccc2nc(SC(CC)C(=O)Nc3cc(C)on3)sc2c1 (centres undefined) 5.36%
O=C(Nc1ccccc1N1CCN(c2ccccc2)CC1)c1cccc(F)c1 17.9%
c1csc(-c2cn3c(n2)SCC3)c1 -0.942%
NC(=O)c1ccccc1NC(=O)c1ccccc1F 5.08%
CCOC(=O)C(CCOc1cccc(CC)c1)C(=O)OCC -0.602%
Cc1nn2c3ccccc3nc2n(C)c1=O -1.15%
COC(=O)C1(C)C=CC2(CCCCC2)N1C(C)=O (centres undefined) 1.94%
Cc1cc(NC(=O)Cn2nc(C(F)(F)F)c3c2CCCC3)no1 -5.04%
COc1ccc(N)c(OC)c1 8.82%
CCNc1ncc2ncc(=O)n(Cc3cccc(OC)c3)c2n1 -14.8%
O=C(O)CCC(=O)NCc1ccc2[nH]c3c(c2c1)CCCC3 -4.41%
CCOC(=O)c1sc(=S)n(-c2cccc(OC)c2)c1N -1.32%
Cc1cccc(Br)c1 -6.01%
CSc1ncccc1C(=O)OCC(=O)N1CCOCC1 -3.86%
CS(=O)(=O)N1CCN(C(=O)Cc2ccccc2)CC1 2.13%
O=S(=O)(NCC1CCCO1)c1ccc2ccccc2c1 (centres undefined) 0.294%
O=C(Cl)c1ccc([N+](=O)[O-])cc1 -11.7%
CCC[C@@H]1C[C@@]1(CCC)[C@@H](NC(=O)c1ccccc1)c1ccc(C(=O)OC)cc1 5.13%
Cc1ccc(N2C(=O)CC(NCc3ccc4c(c3)OCO4)C2=O)cc1Cl (centres undefined) -2.37%
C=CCn1c(CC(=O)Nc2cccc(OC)c2)nnc1SCC(=O)NC1CCCCC1 -2.75%
Cc1cc(NC(=O)CCC2COc3ccccc3O2)no1 (centres undefined) -1.78%
O=C1C(C=NCC2CCCO2)=C(O)c2ccccc21 (centres undefined) 12.5% [at 7.6 µM]

Potency, active:
COc1cccc(-n2c(SCC(=O)NC3CCCCC3)nc3n[nH]c(C)c3c2=N)c1 5010 nM
CCn1cc(C(=O)NCc2ccc3c(c2)OCO3)c2cc(OC)c(OC)cc2c1=O 2000 nM
CCn1cc(C(=O)N2CCN(Cc3ccc4c(c3)OCO4)CC2)c2cc(OC)c(OC)cc2c1=O 7940 nM
CCn1cc(C(=O)N2CCN(C3CCCCC3)CC2)c2cc(OC)c(OC)cc2c1=O 10000 nM
CCn1cc(C(=O)NCC2COc3ccccc3O2)c2cc(OC)c(OC)cc2c1=O (centres undefined) 1580 nM
Cn1c(-c2ccc(C(=O)c3ccccc3)s2)nc2ccccc21 2000 nM
COc1cccc(-c2nn(C)c3sc(C(=O)N4CCN(c5ccccc5)CC4)cc23)c1 2510 nM
Cc1c2c(nc3ccccc13)-c1cccc(=O)n1C2 1580 nM
CCn1c(=N)c(S(=O)(=O)c2ccc(F)cc2)cc2c(=O)n3ccccc3nc21 2000 nM
Cc1cc(/C=N/n2cnnc2)c(C)n1-c1ccc2ncccc2c1 63.1 nM
COc1cccc(C(=O)Nc2c3c(nn2-c2cccc(C)c2C)CS(=O)(=O)C3)c1OC 7940 nM
